Laboratory results reported in PubChem BioAssay (Tox21).
“And” between values parts separate entries of the source, which are not always exact repeats. Identical values can stand only once. Records with an inconclusive call do not appear. Where a structure was tested more than once in an assay, its records may differ in their call. The source made the active and inactive calls. Unless noted, calls follow the shape of the dose curve; as a rule, active = well fitted curve in the direction sought with a large enough effect in the repeat runs; inconclusive = weak or mixed curves; inactive = no such curve, though single readings can be large; an effect the other way counts as inactive or inconclusive.

Experiments:
[1] = qHTS assay to identify small molecule agonists of the estrogen receptor beta (ER-beta) signaling pathway - cell viability counter screen (AID 1259380); also: nearly all actives have a fitted effect of over 30% in size; also: potency is read from the fitted curve at half-maximal effect
Method in brief: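 Compounds dissolved in DMSO were pin-transferred onto ER-beta-UAS-bla HEK293T cells that had settled 6 hr, and exposure ran 16 hr at 37C. Following the reporter read, CellTiter-Glo luminescence after 30 min at room temperature indicated cytotoxicity.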

[2] = molecular target: Androgen receptor (Homo sapiens) (UniProt P10275); test: qHTS assay to identify small molecule agonists of the androgen receptor (AR) signaling pathway in the presence of an antagonist (AID 1259381; calls by dose curve; also: nearly all actives have a fitted effect of over 15% in size)
Chain of Androgen receptor (Homo sapiens) (P10275 whole entry, looked up): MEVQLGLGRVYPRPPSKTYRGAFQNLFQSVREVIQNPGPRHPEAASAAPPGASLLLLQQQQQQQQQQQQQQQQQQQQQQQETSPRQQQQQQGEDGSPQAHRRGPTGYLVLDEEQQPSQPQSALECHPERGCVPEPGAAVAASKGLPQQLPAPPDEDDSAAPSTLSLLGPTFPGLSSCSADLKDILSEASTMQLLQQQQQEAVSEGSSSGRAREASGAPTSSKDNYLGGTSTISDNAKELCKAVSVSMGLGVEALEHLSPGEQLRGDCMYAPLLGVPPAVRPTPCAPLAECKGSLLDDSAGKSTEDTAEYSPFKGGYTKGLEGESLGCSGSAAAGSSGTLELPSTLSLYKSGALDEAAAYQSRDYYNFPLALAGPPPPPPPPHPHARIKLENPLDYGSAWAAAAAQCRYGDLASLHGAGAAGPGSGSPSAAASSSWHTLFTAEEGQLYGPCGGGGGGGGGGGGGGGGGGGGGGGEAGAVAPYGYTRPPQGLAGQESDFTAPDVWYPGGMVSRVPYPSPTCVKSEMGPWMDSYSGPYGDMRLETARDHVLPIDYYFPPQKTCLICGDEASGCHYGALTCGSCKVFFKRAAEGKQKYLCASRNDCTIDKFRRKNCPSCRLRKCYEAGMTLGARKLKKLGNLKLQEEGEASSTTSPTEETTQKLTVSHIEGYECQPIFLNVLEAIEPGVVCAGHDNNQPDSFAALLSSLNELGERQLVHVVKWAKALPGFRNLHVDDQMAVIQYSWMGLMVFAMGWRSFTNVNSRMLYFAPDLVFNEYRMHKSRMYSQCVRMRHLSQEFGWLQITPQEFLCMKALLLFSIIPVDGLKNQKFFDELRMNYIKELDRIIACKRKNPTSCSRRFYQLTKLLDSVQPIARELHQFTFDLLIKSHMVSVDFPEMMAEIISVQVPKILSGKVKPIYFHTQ
Method in brief: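 Plated MDA-kb2 cells (3,000/well) were pre-incubated 5hr, given nilutamide (3.0uM final) or buffer, then dosed with compounds in DMSO at 15 concentrations. Luciferase activity was quantified by luminescence after 16hr at 37C.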

[3] = qHTS assay to identify small molecule antagonists of the estrogen receptor beta (ER-beta) signaling pathway - cell viability counter screen (AID 1259382); also: nearly all actives have a fitted effect of over 55% in size; also: potency is read from the fitted curve at half-maximal effect;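 as to activity change, negative = cytotoxicity: HEK293T cells carrying ER-beta-UAS-bla reporter stimulated with estradiol; series mostly up to about 92 µM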
Method in brief: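 CellTiter-Glo ATP luminescence measured after the LiveBLAzer read in the same wells; ER-beta-UAS-bla HEK293T cells, 16 hr compound treatment with 1nM 17-beta-estradiol agonist at 37C, 5% CO2.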

[4] = molecular target: Estrogen receptor (Homo sapiens) (UniProt P03372); test: qHTS assay to identify small molecule agonists of the estrogen receptor alpha (ER-alpha) signaling pathway in the presence of an antagonist (AID 1259383; calls by dose curve; also: top concentration of the series differs between compounds; nearly all actives have a fitted effect of over 15% in size)
Chain of Estrogen receptor (Homo sapiens) (P03372 whole entry, looked up): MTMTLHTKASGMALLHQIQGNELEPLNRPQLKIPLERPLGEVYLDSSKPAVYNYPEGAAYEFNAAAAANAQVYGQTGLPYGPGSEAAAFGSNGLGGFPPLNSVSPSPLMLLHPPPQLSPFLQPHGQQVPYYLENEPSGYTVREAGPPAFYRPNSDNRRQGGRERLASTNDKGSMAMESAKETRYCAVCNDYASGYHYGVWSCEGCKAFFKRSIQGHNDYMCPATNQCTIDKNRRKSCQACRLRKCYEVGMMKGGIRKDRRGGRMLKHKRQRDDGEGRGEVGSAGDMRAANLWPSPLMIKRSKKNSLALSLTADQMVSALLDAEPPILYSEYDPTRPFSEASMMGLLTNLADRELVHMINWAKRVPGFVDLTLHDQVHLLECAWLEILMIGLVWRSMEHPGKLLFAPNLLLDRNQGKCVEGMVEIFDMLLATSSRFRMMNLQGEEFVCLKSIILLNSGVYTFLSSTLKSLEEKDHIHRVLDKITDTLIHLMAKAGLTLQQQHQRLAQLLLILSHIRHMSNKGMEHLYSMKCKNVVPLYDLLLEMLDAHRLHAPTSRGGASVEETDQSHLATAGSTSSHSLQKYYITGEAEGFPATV
Method in brief: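 Luminescent ERE-luciferase reporter, VM7Luc4E2 cells (endogenous ER-alpha); 10.0nM ICI-182,780 final; 15-point compound titration; 22hr at 37C; ONE-Glo, 30min RT.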

[5] = qHTS assay to identify small molecule agonists or antagonists of the thyroid stimulating hormone receptor (TSHR) signaling pathway - wild type cell line counter screen (AID 1259384; calls by dose curve)
Method in brief: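 Wild-type Hek293 cells, 800/well, 18 h at 37C, then compound with Ro20-1724 for 30 min RT. cAMP by HTRF (cAMP-d2/anti-cAMP cryptate), 1 h RT, fluorescence read. 15 concentrations, triplicates.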

[6] = qHTS assay to identify small molecule agonists of the estrogen receptor alpha (ER-alpha) signaling pathway in the presence of an antagonist - cell viability counter screen (AID 1259386);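 also: series mostly up to about 92 µM; cells exposed to compounds for 22 h at 37 °C before the viability read; nearly all actives have a fitted effect of over 30% in size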
Method in brief: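 Using estrogen-depleted VM7Luc4E2 cells, the 15-concentration compound series was applied together with 10.0nM ICI-182,780 and incubated 22hr at 37C/5% CO2. Cell viability was then scored by CellTiter-Fluor.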

[7] = molecular target: Progesterone receptor (Homo sapiens) (UniProt P06401); test: qHTS assay to identify small molecule agonists of the progesterone receptor (PR) signaling pathway (AID 1346784; calls by dose curve; also: nearly all actives have a fitted effect of over 30% in size)
Chain of Progesterone receptor (Homo sapiens) (P06401 whole entry, looked up): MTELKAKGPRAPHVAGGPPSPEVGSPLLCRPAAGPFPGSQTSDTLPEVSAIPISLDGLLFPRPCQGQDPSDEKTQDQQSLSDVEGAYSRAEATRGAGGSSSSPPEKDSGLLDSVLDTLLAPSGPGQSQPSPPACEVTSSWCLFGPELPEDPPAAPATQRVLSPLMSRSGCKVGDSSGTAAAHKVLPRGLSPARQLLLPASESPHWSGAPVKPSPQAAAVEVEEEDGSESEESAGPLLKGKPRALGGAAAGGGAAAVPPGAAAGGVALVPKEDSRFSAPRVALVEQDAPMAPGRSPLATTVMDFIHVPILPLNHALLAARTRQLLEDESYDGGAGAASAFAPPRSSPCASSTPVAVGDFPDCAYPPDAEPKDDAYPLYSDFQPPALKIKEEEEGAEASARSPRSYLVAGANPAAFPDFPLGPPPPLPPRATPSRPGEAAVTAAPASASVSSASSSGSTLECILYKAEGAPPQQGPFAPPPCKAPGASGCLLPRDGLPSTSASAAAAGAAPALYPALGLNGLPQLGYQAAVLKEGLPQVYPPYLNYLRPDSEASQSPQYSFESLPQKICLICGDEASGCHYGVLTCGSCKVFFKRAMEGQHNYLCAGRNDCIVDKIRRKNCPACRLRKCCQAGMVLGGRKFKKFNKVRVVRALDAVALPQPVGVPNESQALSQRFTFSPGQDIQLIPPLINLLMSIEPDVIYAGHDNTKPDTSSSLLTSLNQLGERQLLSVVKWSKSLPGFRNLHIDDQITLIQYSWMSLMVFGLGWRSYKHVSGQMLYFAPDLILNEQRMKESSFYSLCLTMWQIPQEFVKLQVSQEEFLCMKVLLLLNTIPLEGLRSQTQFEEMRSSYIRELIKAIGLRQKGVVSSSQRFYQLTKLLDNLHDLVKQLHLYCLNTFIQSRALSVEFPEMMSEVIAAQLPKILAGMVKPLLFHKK
Method in brief: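 Using charcoal-stripped serum (2%) to limit endogenous steroids, PR-UAS-bla HEK 293T cells received compounds for 16 hr at 37C after 6 hr plating; beta-lactamase FRET fluorescence was recorded following 2 hr substrate loading at room temperature.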

[8] = molecular target: Progesterone receptor (Homo sapiens) (UniProt P06401); test: qHTS assay to identify small molecule antagonists of the progesterone receptor (PR) signaling pathway (AID 1346795; active = well fitted inhibition curve with a large enough effect in the signal ratio in the repeat runs, not every such curve was filed as active; the % refers to the signal ratio; also: potency is read from the fitted curve at half-maximal effect)
Method in brief: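 Inhibition of R5020-induced (1 nM final) beta-lactamase reporter signal in PR-UAS-bla HEK293T cells was scored by FRET fluorescence after overnight (16 hr) compound treatment.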

[9] = qHTS assay to identify small molecule antagonists of the progesterone receptor (PR) signaling pathway - cell viability counter screen (AID 1346798); also: series mostly up to about 92 µM; nearly all actives have a fitted effect of over 50% in size
Method in brief: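 ATP content as viability readout: CellTiter-Glo luminescence, 30 min room temperature, in PR-UAS-bla HEK293T cells after 16 hr compound/R5020 treatment at 37C and 5% CO2.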

[10] = qHTS assay to identify small molecule agonists of the progesterone receptor (PR) signaling pathway - cell viability counter screen (AID 1346799; calls by dose curve; also: nearly all actives have a fitted effect of over 45% in size; also: potency is read from the fitted curve at half-maximal effect)
Method in brief: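 Cytotoxicity in PR-bla HEK293T cells: 16 h compound, 37C; CellTiter-Glo added post-FRET read; luminescence after 30 min RT.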

[11] = qHTS assay to identify small molecule antagonists of the TGF-beta/Smad signaling pathway - cell viability counter screen (AID 1346824); also: nearly all actives have a fitted effect of over 50% in size
Method in brief: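 SBE-bla HEK 293T cells, incubated overnight, then compound plus 0.25 ng/mL TGF-beta1 (stock added) for 5 hr at 37 C. Viability was read in the same wells by CellTiter-Glo luminescence after 30 min at room temperature.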

[12] = qHTS assay to identify small molecule agonists of the TGF-beta/Smad signaling pathway - cell viability counter screen (AID 1346829); also: top concentration of the series differs between compounds; nearly all actives have a fitted effect of over 45% in size
Method in brief: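 Tox21 qHTS format: SBE-bla HEK 293T cells treated with DMSO-dissolved compounds for 5 hr; CellTiter-Glo luminescence after 30 min at room temperature.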

[13] = qHTS assay to identify small molecule agonists of the TGF-beta/Smad signaling pathway (AID 1346859; active = well fitted activation curve with a large enough effect in the signal ratio in the repeat runs, not every such curve was filed as active; the % refers to the signal ratio; also: series mostly up to about 77 µM)
Method in brief: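 Stable Smad binding element-beta-lactamase HEK 293T cells; 5 hr compound exposure at 37 C under 5% CO2; 2 hr room-temperature substrate step; fluorescence excited at 405 nm, collected at 460 nm and 530 nm.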

[14] = molecular target: Thyrotropin-releasing hormone receptor (Homo sapiens) (UniProt P34981); test: qHTS assay to identify small molecule antagonists of the thyrotropin-releasing hormone receptor (TRHR) signaling pathway (AID 1346877; active = well fitted inhibition curve with a large enough effect in the repeat runs, not every such curve was filed as active; also: series mostly up to about 51 µM)
Chain of Thyrotropin-releasing hormone receptor (Homo sapiens) (P34981 whole entry, looked up): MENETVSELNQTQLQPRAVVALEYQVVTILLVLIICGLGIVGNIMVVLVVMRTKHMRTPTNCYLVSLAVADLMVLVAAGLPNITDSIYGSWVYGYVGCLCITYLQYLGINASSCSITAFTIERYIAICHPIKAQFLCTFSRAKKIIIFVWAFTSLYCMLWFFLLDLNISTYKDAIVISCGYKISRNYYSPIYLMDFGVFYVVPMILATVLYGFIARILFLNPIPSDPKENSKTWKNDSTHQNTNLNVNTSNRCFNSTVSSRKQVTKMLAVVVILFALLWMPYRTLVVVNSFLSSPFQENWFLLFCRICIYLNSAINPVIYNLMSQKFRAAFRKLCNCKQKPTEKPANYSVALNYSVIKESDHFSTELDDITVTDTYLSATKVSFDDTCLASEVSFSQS
Method in brief: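 Calcium signal in dye-loaded TRHR/HEK293 cells; compounds added 5 min before TRH (1 nM final); fluorescence monitored 3 min at 1 s steps.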

[15] = molecular target: Thyrotropin-releasing hormone receptor (Homo sapiens) (UniProt P34981); test: qHTS assay to identify small molecule agonists of the thyrotropin-releasing hormone receptor (TRHR) signaling pathway (AID 1346891; calls by dose curve;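 also: HEK293 cells expressing TRHR with calcium dye readout; series mostly up to about 58 µM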)
Method in brief: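 In 1536-format, 1500 TRHR-Hek293 cells per well grew 18 h, took up calcium dye for 2 h at 37 °C, received compound, and were read kinetically; 15-point titrations, triplicates.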

[16] = Human pregnane X receptor (PXR) small molecule agonists, qHTS cell viability counter screen (AID 1346977); also: nearly all actives have a fitted effect of over 50% in size; also: potency is read from the fitted curve at half-maximal effect
Method in brief: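 Readout is CellTiter-Fluor fluorescence from PXR-Luc HepG2 cells. Plated cells rested 5hr, then were treated with compounds for 24hr at 37C and 5% CO2, with reagent present during the last hour.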

[17] = Caspase-3/7 induction in HepG2 cells by small molecules, qHTS assay (AID 1346978); also: nearly all actives have a fitted effect of over 15% in size
Method in brief: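 Wild-type HepG2 cells, 2,000/well, settled 5 hr at 37 C and 5% CO2, then compound-treated for 17 hr; caspase-3/7 activity read by luminescent Caspase-Glo 3/7 after 30 min at room temperature.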

[18] = Caspase-3/7 induction in CHO-K1 cells by small molecules, qHTS assay (AID 1346980); also: nearly all actives have a fitted effect of over 15% in size
Method in brief: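 Wild-type CHO-K1 cells exposed to compounds for 17hr at 37 C, 5% CO2. Caspase-3/7 activity then measured by Caspase-Glo 3/7 luminescence after 30min at room temperature.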

[19] = molecular target: Thyrotropin receptor (Homo sapiens) (UniProt P16473); test: qHTS assay to identify small molecule antagonists of the thyroid stimulating hormone receptor (TSHR) signaling pathway (AID 1259385; calls by dose curve; also: nearly all actives have a fitted effect of over 20% in size)
Chain of Thyrotropin receptor (Homo sapiens) (P16473 whole entry, looked up): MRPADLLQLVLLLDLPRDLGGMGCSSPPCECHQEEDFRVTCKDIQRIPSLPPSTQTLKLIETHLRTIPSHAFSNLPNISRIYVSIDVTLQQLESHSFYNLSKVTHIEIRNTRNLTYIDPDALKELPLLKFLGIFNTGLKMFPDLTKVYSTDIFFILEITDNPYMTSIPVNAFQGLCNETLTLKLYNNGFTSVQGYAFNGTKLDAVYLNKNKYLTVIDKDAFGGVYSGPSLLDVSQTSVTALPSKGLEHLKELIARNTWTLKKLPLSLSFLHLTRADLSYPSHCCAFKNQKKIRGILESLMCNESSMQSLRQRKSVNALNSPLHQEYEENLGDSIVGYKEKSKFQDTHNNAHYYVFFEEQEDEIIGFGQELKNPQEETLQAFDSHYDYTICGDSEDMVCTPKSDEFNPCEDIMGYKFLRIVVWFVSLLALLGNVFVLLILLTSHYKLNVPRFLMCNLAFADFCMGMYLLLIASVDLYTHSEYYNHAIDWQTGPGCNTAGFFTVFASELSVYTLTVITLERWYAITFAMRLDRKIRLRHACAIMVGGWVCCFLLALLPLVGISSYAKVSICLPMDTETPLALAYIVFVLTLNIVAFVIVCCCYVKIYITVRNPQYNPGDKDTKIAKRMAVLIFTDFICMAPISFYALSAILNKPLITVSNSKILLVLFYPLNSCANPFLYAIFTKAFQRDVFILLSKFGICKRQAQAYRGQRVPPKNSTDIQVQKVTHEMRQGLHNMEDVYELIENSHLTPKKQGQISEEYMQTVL
Method in brief: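 TSHR-HEK293 cells (800/well) plated 18 h, then compounds with Ro20-1724 and TSH at 1.5 ng/mL final, 30 min at room temperature. cAMP quantified by HTRF (cAMP-d2/anti-cAMP-cryptate, 1 h); 15 concentrations in triplicate.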

[20] = Caspase-3/7 induction in CHO-K1 cells by small molecules, qHTS cell viability counter screen (AID 1346979); also: nearly all actives have a fitted effect of over 35% in size
Method in brief: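 To flag cytotoxic compounds, treated CHO-K1 wild-type cells were given CellTiter-Fluor at 16hr and read fluorescently after 1hr at 37C; the caspase-3/7 luminescence was measured in these same wells.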
% is scaled to controls: 0 for no effect and ±100 for the full control effect.

O=C(O)c1ccc2c(c1)C(=O)OC2=O
inactive: Potency [1] | Potency [2] | Potency [3] | Potency [4] | outcome [5] | Potency [6] | Potency [7] | Potency [8] | Potency [9] | Potency [10] | Potency [11] | Potency [12] | outcome [13] | Potency [14] | outcome [15] | Potency [16] | Potency [17] | outcome [18]

CCCCCCCCCCCCS
inactive: Potency [1] | Potency [3] | Potency [4] | outcome [5] | Potency [19] | Potency [6] | Potency [7] | Potency [8] | Potency [9] | Potency [10] | Potency [11] | Potency [12] | outcome [13] | Potency [14] | outcome [15] | Potency [16] | Potency [17] | Potency [20] | outcome [18]

NNc1nncc2ccccc12
inactive: activity change, negative = cytotoxicity [1] -0.605% [at 19 µM] | Potency [3] | Potency [19] | activity change, negative = cytotoxicity [6] -0.882% [at 19 µM] | Potency [7] | activity change, negative = inhibition [8] 9.77% [at 18.9 µM] | activity change, negative = cytotoxicity [9] -14.1% [at 18.9 µM] | activity change, negative = cytotoxicity [10] -14.8% [at 19 µM] | Potency [11] | Potency [12] | outcome [13] | activity change, negative = cytotoxicity [16] 6.87% [at 19 µM] | Potency [17] | outcome [18]
active: Potency [1] 21.7 µM | Potency [8] 61.1 µM | Potency [16] 48.6 µM

CCC(O)OC(O)CC (configuration not stated)
inactive: Potency [1] | Potency [3] | Potency [4] | outcome [5] | Potency [19] | Potency [6] | Potency [7] | Potency [8] | Potency [9] | Potency [10] | Potency [11] | Potency [12] | outcome [13] | Potency [14] | outcome [15] | Potency [16] | Potency [17] | Potency [20] | outcome [18]

O=S(=O)(O)c1ccc2ccccc2c1
inactive: Potency [1] | Potency [3] | Potency [4] | outcome [5] | Potency [19] | Potency [6] | Potency [7] | Potency [8] | Potency [9] | Potency [10] | Potency [11] | Potency [12] | outcome [13] | Potency [14] | outcome [15] | Potency [16] | Potency [17] | outcome [18]

C=C(C)C(=O)O[C@H]1C[C@@H]2CC[C@@]1(C)C2(C)C
2.71 µM (active) and inactive: Potency [8]
4.3 µM (active) and inactive: Potency [1]
7.65 µM (active) and inactive: Potency [3]
inactive: Potency [4] | outcome [5] | Potency [19] | Potency [6] | Potency [7] | Potency [11] | Potency [12] | outcome [13] | Potency [14] | outcome [15] | Potency [16] | Potency [17] | Potency [20] | outcome [18]
8.58 µM (active) and inactive: Potency [10]

C=C(C)C(=O)Nc1ccc(Cl)c(Cl)c1
active: Potency [1] 55 µM and 54.3 µM | Potency [8] 24.6 µM and 48.4 µM
inactive: Potency [3] | Potency [4] | outcome [5] | Potency [6] | Potency [7] | Potency [9] | Potency [10] | Potency [11] | Potency [12] | outcome [13] | Potency [14] | outcome [15] | Potency [16] | Potency [17] | outcome [18]

O=C(O)CCCCCCCCCCC(=O)O
inactive: Potency [1] | Potency [3] | Potency [4] | Potency [19] | Potency [6] | Potency [7] | Potency [8] | Potency [9] | Potency [10] | Potency [11] | Potency [12] | outcome [13] | Potency [16] | Potency [17] | Potency [20] | outcome [18]
